# Inconclusive results are not listed. Active and inactive are the calls of the source. Calls come from the whole dose curve; as a rule, active = well fitted inhibition curve with a large enough effect; inconclusive = small, poorly fitted or top-dose-only effect; inactive = no such curve, though single readings can be large or run the other way.
# Test: qHTS Assay for Lipid Storage Modulators: COS7 Assay against Probe and Analogs
# Conditions: COS7 lipid droplet area, BODIPY imaging, 18 h; cells loaded with 400 µM oleic acid
# Outline: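 COS7 cells treated 17-18 h with compound in 5% FBS medium, 0.2% DMSO and 400 microM oleic acid. Fixed cells stained with BODIPY 493/503 and Hoechst; lipid droplets counted from microscope images by visual review and image segmentation.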
SMILES,max response,Potency
Cc1cc(SCc2sc(-c3ccc(C(F)(F)F)cc3)nc2C)ccc1OCC(=O)O,14.2% (inactive),
CCOc1ccc(CCNC(=O)c2cc3sccc3n2Cc2ccccc2)cc1OCC,,935 nM (active)
CCOc1ccc(CCNC(=O)c2cccs2)cc1OCC,-20.6% (inactive),
CCOc1ccc(CCNC(=O)c2cc3sccc3n2CCN2CCOCC2)cc1OCC,,2960 nM (active)
CCOc1ccc(CCNC(C)=O)cc1OCC,-6.62% (inactive),
O=C(NC1CCCc2c1cnn2-c1ccc(F)cc1F)c1ccc(C(=O)c2ccccc2)cc1 (stereo unspecified),18.1% (inactive),
O=C(N[C@H]1CCCc2c1cnn2-c1ccc(F)cc1F)c1ccccn1,6.84% (inactive),
CCn1c(C(=O)NCc2ccc(OC)c(OC)c2)cc2sccc21,0.0567% (inactive),
CCOc1cc(CCNC(=O)c2cc3sccc3n2Cc2ccccc2)cc(F)c1OCC,,2350 nM (active)
CCOc1ccc(CCNC(=O)c2cc3ccccc3n2C)cc1OCC,,16600 nM (active)
CCNC(=O)C1CCN(C(=O)C(C)(C)NC(=O)Nc2ccccc2Cl)CC1,-3.83% (inactive),
CCOc1ccc(CCNC(=O)c2ccc(C3(C(F)(F)F)N=N3)cc2)cc1OCC,,7430 nM (active)
O=C(NC1CCCc2c1cnn2-c1ccc(F)cc1F)c1ccncc1 (stereo unspecified),1.34% (inactive),
O=C(NC1CCCc2c1cnn2-c1ccc(F)cc1F)c1cnccn1 (stereo unspecified),-14.9% (inactive),
CCOc1ccc(CCNC(=O)c2ccccn2)cc1OCC,1.41% (inactive),
O=C(Nc1cccc2c1cnn2-c1ccc(F)cc1)c1ccccn1,3.22% (inactive),
